Compound activity: PubChem BioAssay, several laboratories
An excerpt weighted towards active compounds, which were near 27% of everything screened.
CYP2C9 act: CYP2C9 (human) activation; P11712; hit rate 1.4% among 96,000; recombinant CYP2C9, luciferin-H conversion, luminescence; active compounds read high; factor 1 = untreated enzyme, 0 = blocked; activation factor at 5 µM;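 active = activation factor of 2 or more for CYP2C9 at a 5 µM dose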;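 note: 0 = sulfaphenazole-blocked wells and 1 = vehicle-only wells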
CYP2C19 act: increases human CYP2C19 enzyme activity. P33261. 96,000 tested, under 10 active. activation factor at 5 µM. recombinant CYP2C19, luciferin-H EGE luminescence; active compounds read high; 0 = fully inhibited enzyme, 1 = untreated enzyme. AID 1025;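 active = activation factor of at least 2 at 5 µM in the primary screen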;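 note: 0 = wells with 2.5 mM tranylcypromine and 1 = vehicle-only wells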
Target sequence (P33261 whole entry, looked up): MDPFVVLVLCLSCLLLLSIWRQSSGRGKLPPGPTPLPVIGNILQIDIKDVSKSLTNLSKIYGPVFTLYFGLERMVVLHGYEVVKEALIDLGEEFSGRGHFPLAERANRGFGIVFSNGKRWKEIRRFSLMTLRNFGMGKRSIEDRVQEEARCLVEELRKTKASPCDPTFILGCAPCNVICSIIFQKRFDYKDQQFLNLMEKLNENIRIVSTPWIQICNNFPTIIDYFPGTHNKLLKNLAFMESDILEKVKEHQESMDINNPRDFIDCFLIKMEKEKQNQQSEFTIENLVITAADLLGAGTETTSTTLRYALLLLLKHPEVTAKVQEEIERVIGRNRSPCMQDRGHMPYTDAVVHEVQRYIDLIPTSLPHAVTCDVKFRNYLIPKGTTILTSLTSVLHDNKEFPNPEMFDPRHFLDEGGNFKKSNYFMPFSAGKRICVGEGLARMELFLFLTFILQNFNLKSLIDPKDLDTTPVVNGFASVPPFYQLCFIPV
Cav3 T inh: inhibitors of human Cav3.2 T-type calcium channel | B-score at 10 µM | O95180 | AID 449739 | hit rate 4% among 100,000 | Cav3.2-expressing cells, Fluo-4 calcium fluorescence FDSS; active compounds read low;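 active = single-dose well whose peak fluorescence ratio is a statistical outlier from its plate by either plate-standardised score or position-corrected B-score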
CYP2C9 inh: human CYP2C9 inhibition; P11712; hit rate 20% among 96,000; CYP2C9 Supersomes, luciferin-H conversion, luminescence; inhibition, % at 5 µM; AID 777;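 active = blocking of liver enzyme CYP2C9 beyond about 50% at 5 µM, limit read from the data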
CYP2C19 inh: blocks human cytochrome P450 2C19; hit rate 21% among 96,000; CYP2C19 Supersomes, luciferin-H EGE luminescence, 30 min; inhibition, % at 5 µM;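 active = CYP2C19 inhibition above a set limit at 5 µM in the primary screen, cut at about 50% in these data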;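 note: plate controls were negative control wells for no effect and 2.5 mM tranylcypromine positive control for full effect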
Starred values were filed as active, the others as inactive; nt = no result shown.

SMILES | CYP2C9 act | CYP2C19 act | Cav3 T inh | CYP2C9 inh | CYP2C19 inh
O=C(Cc1cccs1)N(c1ccccc1)C1C=CS(=O)(=O)C1 (centres undefined) | 1 | 0.7 | 0.061 | 1 | 31
CCNC(=O)Nc1cc2nc(C)n(Cc3ccc(Br)cc3)c2nc1C | 0.7 | 0.2 | 0.94 | 30 | 80*
O=C1CCN(S(=O)(=O)c2ccccc2)CCN1CCOCc1ccc(Cl)cc1 | nt | nt | -0.44 | nt | nt
O=C(c1ccccc1Br)N1CCN(c2ccccc2)CC1 | 0.7 | 0.4 | 0.21 | 33 | 60*
O=C(Nc1ccccc1)c1ccc(NC2CCCCC2)c(S(=O)(=O)N2CCOCC2)c1 | 0.2 | 0.2 | -2.6 | 82* | 83*
N#Cc1ccc(C23CC4(C2)[C@H](CN(Cc2ccc(C(F)(F)F)cc2)[C@@H]4c2ccccc2)C3c2ccc(Cl)nc2)cc1 (some centres undefined) | nt | nt | 0.032 | nt | nt
Cc1ccccc1C(=O)NC(NCc1ccco1)C(Cl)(Cl)Cl (centres undefined) | 0.9 | 0.8 | -0.6 | 13 | 18
Cn1c(C(=O)OCC(=O)NCc2cccs2)cc2sccc21 | 0.3 | 0.5 | -0.37 | 66* | 51*
CCOC(=O)c1sc2ncnc(N3CCN(C(=O)OCC)CC3)c2c1C | 0.2 | 0.6 | -1.2 | 76* | 37
COc1ccc(S(=O)(=O)n2oc(=O)cc2-c2ccccc2)cc1OC | 1.9 | 0 | -0.22 | -91 | 97*
CCN(CC)C(=O)CN(C)S(=O)(=O)c1cccc2nsnc12 | 1.1 | 1.1 | 0.67 | -11 | -8
CC(=O)N1CCN(c2nnnn2-c2ccccc2)CC1 | 1.1 | 0.8 | 0.29 | -6 | 21
O=C1CN(S(=O)(=O)c2ccccc2)CC(=O)N1CCc1ccccc1 | 0.9 | 0.8 | 0.051 | 14 | 17
O=C(Nc1nnc(C2CC2)s1)c1cccc(S(=O)(=O)N2CC(c3ccccc3)CC2=O)c1 (centres undefined) | 0.8 | 1 | -0.7 | 24 | 1
Cc1ccc(CSC2=Nc3sccc3C3=NC(=O)CN23)cc1 | 0.7 | 0.3 | -0.051 | 26 | 66*
COc1ccc(C[C@@H]2CN3C(=NC[C@@H]3C)N2CCNC(=O)c2ccc(C)c(Br)c2)cc1 | nt | nt | -2.3 | nt | nt
COc1ccccc1N1CCN(C(c2ccccn2)c2nnnn2C2CCCCC2)CC1 (centres undefined) | 0.5 | 0.6 | 0.021 | 49 | 42
O=C(Nc1ccccc1O)c1cc(S(=O)(=O)N2CCOCC2)c(Cl)cc1Cl | 0.7 | 0.9 | -1.1 | 27 | 5
CC1(C(=O)NCCCNc2ncc(C(F)(F)F)cc2Cl)C=CC2(CCCCC2)N1C(=O)c1ccccc1 (centres undefined) | nt | nt | -2.8 | nt | nt
Cc1ccc(C(=O)N2CCN(c3ccccc3)CC2)cc1C | 1.5 | 0.3 | 0.091 | -47 | 69*
O=C(c1ccc(C(=O)N2CCCc3ccccc32)nc1)N1CCCc2ccccc21 | 0.9 | 0.9 | 0.54 | 11 | 12
CCOC(=O)c1[nH]c2c(c1C)C(=O)CC(c1ccc(F)cc1)C2 (centres undefined) | 0.1 | 0.9 | -2.1 | 88* | 15
ONC(=Nc1ccccc1)C(=Nc1ccccc1)NO | 1 | 0.7 | 0.91 | -2 | 26
Cn1c(CCNC(=O)c2ccc(Cl)cc2)n[nH]c1=S | 1.1 | 1 | -0.5 | -6 | -2
COc1cccc(NC(=O)CCN2CCC(C(N)=O)CC2)c1 | 1.2 | 1 | -0.78 | -16 | -4
SMILES | CYP2C9 act | CYP2C19 act | Cav3 T inh | CYP2C9 inh | CYP2C19 inh
COc1ccccc1/C=C1\NC(=S)N(CC2CCCO2)C1=O (centres undefined) | 0.7 | 0.6 | -0.28 | 34 | 40
CCCOc1ccc(/C(O)=C2/C(=O)C(=O)N(CCN(C)C)C2c2ccncc2)cc1 (centres undefined) | nt | nt | -0.1 | nt | nt
Cc1ccc(C(=O)N2CCC(C)CC2)cc1C | nt | nt | -2.6 | nt | nt
CCCSc1nnc(CSc2nc3ccccc3s2)n1-c1ccccc1 | 0.3 | 0.4 | -2.6 | 70* | 55*
Cc1onc(-c2ccccc2Cl)c1C(=O)Nc1ccccc1N1CCOCC1 | 0.3 | 0.4 | -3.2 | 69* | 61*
Nc1nnnn1CC(=O)OCc1cccc(Br)c1 | 2.6* | 0.6 | -0.0082 | -160 | 36
Cc1nn2c(-n3ccnc3)c3c(nc2c1-c1ccccc1)CCC3 | 0.4 | 0 | 0.6 | 63* | 96*
O=S(=O)(c1ccc(OCc2nc3ccccc3s2)c(Cl)c1)N1CCOCC1 | 0.6 | 0.7 | -1.7 | 43 | 26
c1ccc(COc2ccc(OCCCn3cncn3)cc2)cc1 | 0 | 0.1 | -0.047 | 96* | 94*
Cc1ccc(NC(=O)CS(=O)CC(=O)NCCCc2ccccc2)cc1Cl (centres undefined) | 0.7 | 1 | nt | 35 | 3
CCc1nnc(NC(=O)C2CCCN2S(=O)(=O)c2ccc(F)cc2)s1 (centres undefined) | 0.1 | 0.2 | 1.5 | 86* | 76*
COc1ccc(-n2c(-c3ccc(F)cc3)cnc2SCC(=O)NCc2ccco2)cc1 | 0.1 | 0.1 | -5.7* | 94* | 92*
O=C(COc1cccc(OC(F)F)c1)Nc1ccc(SC(F)F)cc1 | 1.1 | 0.2 | -4.8 | -5 | 81*
O=C(CCn1c(=O)sc2ccccc21)NCCN1CCOCC1 | nt | nt | 0.089 | nt | nt
COc1ccc(N(CC(=O)O)S(=O)(=O)c2c(C)n[nH]c2C)cc1 | 1.1 | 1.1 | -0.36 | -14 | -12
Cc1nn(CC(=O)Nc2ccccc2)c(=O)c2ccccc12 | 0.6 | 0.3 | 0.73 | 38 | 73*
CCCn1c(NCc2ccc(N(C)C)cc2)nc2ccccc21 | 0.8 | 0.1 | -1.2 | 24 | 92*
Cc1ccc(S(=O)(=O)N2CCC(C(=O)Nc3ccc4c(c3)OCO4)CC2)cc1 | 1.1 | 0.9 | -0.16 | -10 | 9
C=CCCCCCCCCC(=O)NN | 0.1 | 0 | -0.14 | 89* | 100*
COc1ccc(-n2cnc3cc(NC(=O)c4ccco4)ccc32)cc1 | 1 | 0.8 | -0.0094 | -3 | 20
CC(C)(C)c1nc(SCC(=O)Nc2nc3c(s2)CCCC3)c2ccccc2n1 | 0.7 | 1 | -2.8 | 30 | -1
Cc1cc(C)cc(Oc2nc(-c3ccccc3)cc(C)c2S(C)(=O)=O)c1 | 0.1 | 0.5 | -2.3 | 89* | 52*
Cc1cccc(NCc2nc3ccccc3n2Cc2ccccc2)c1 | 0 | 0 | nt | 96* | 96*
Cc1ccc(NC2=C(Cl)C(=O)OC2OC(=O)c2ccco2)c(C)c1 (centres undefined) | nt | nt | -0.69 | nt | nt
COC(=O)c1cc(NC(=O)CC2SC(=Nc3ccccc3)N(CCc3c[nH]c4ccccc34)C2=O)cc(C(=O)OC)c1 (centres undefined) | 0.2 | 1 | -0.11 | 81* | 5
O=C(NCCSCc1ccco1)Nc1ccc(Cl)cc1 | 0.6 | 0.6 | nt | 36 | 38
Nc1ccc(N2CCCCC2)cc1N1CCCCC1 | 0.8 | 0.6 | nt | 24 | 35
CCOCCc1nnc(NC(=O)CSc2ccccc2)s1 | 0.9 | 0.8 | -0.65 | 15 | 19
CC(=O)c1cccc(NC(=O)CN(Cc2ccccc2)S(C)(=O)=O)c1 | 0.6 | 0.2 | 0.79 | 38 | 76*
O=S(=O)(Nc1nc2ccccc2nc1NCCO)c1cccc(Cl)c1 | 0 | 0.8 | 0.19 | 99* | 16
